The source of these data is ChEMBL document CHEMBL3988442, “University of Dundee, Small-Polar-MMV Screening Library” (2021).

SMILES strings stand for the structures. For some assays here: Results with a measured potency or affinity are listed apart.

Holding throughout (set-up): scale not given: direction of the effect not stated beside the values
Assay [1] has as its target Protein translocase subunit SecA (Escherichia coli (strain K12)) (UniProt P10408). The experiment in a line: Assay to Identify E. coli SecA ATPase Inhibitors. The class given is functional. To be noted: 30 µM.
Assay [2] concerns the target T1, Ubiquitin-activating enzyme e1, putative (Leishmania donovani (strain BPK282A1)) (UniProt E9BSI1).
T1 sequence (whole entry): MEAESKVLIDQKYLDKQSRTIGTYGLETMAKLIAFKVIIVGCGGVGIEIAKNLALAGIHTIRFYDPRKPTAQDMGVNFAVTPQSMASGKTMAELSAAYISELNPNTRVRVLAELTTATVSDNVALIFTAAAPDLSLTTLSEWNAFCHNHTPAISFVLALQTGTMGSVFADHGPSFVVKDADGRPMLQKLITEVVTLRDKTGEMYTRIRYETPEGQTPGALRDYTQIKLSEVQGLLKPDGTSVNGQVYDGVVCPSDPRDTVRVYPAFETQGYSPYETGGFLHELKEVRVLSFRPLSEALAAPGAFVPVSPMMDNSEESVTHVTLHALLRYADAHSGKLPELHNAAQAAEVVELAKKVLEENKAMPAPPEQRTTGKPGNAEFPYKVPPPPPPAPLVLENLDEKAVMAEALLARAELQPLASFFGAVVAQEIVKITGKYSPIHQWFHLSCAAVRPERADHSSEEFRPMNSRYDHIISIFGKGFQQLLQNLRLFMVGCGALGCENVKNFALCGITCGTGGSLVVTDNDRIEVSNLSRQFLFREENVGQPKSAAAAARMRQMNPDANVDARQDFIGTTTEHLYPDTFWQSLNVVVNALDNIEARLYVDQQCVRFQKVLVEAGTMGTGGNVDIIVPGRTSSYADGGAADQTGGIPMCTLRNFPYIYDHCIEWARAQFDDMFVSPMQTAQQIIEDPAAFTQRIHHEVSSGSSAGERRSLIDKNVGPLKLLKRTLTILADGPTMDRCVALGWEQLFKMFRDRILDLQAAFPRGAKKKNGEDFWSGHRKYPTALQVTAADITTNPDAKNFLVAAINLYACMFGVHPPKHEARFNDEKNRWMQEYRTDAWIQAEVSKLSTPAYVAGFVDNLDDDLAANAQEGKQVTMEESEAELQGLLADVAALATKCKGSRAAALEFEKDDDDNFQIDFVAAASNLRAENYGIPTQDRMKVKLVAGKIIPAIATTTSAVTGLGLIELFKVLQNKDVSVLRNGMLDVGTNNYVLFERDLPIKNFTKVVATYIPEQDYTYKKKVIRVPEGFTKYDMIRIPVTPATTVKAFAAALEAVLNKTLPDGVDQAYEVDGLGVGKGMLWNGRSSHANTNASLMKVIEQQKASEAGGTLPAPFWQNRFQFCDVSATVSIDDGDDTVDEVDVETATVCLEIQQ
The experiment in a line: Leishmania donovani Ubiquitin Activating Enzyme (LdE1). The class given is functional. To be noted: 30 µM.

Assay [3] deals with AMP-activated protein kinase, AMPK (Homo sapiens) (UniProt P54646+O43741+P54619+Q9UGJ0+Q9Y478+Q13131+Q9UGI9). Put plainly: AMP-dependent Kinase enzyme assay. An in vitro enzyme assay that detects ADP turnover that is directly proportional to AMPK activity. This uses naive AMPK that is activated during the assay with MK-8722. The class given is functional. To be noted: 30 µM.

The target in assay [4] is Sialic acid-binding Ig-like lectin 9 (Homo sapiens) (UniProt Q9Y336). The experiment in a line: Hs-Siglec9 ALPHAscreen SOP 20170721. The following applies: 10 µM. For orientation: Alpha assays give light when donor and acceptor beads are brought close together.
Assay [5] deals with Trypanosoma cruzi. The experiment in a line: Trypanosoma cruzi phosphomannomutase and mannose-1-phosphate guanylyltransferase assay. The format is functional. To be noted: 10 µM.
Assay [6] addresses T2, Arginase-2, mitochondrial (Homo sapiens) (UniProt P78540).
T2 sequence (whole entry): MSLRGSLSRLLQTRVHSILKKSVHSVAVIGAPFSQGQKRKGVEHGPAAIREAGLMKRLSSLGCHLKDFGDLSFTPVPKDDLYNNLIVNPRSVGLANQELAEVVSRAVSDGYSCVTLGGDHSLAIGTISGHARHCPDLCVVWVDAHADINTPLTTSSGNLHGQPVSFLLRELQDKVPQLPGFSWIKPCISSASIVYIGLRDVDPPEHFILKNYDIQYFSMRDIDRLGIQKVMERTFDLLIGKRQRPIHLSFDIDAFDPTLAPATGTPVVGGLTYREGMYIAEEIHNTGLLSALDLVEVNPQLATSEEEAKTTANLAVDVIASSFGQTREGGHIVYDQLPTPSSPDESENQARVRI
The experiment in a line: in vitro enzyme assay to detect the production of urea directly proportional to the activity of Arginase II. Further: in the data most compounds retested in dose-response had high values. The class given is functional. The following applies: 33.3 µM.

Assay [7] addresses T3, Proteasome subunit beta (Trypanosoma cruzi) (UniProt O96673).
T3 sequence (whole entry): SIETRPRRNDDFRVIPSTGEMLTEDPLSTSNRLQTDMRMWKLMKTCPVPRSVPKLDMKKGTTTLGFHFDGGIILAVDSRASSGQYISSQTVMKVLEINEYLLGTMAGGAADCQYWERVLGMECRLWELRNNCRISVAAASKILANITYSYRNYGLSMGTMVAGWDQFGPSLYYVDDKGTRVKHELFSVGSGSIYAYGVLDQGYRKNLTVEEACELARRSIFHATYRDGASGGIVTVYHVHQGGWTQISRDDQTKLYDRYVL
Put plainly: Trypanosoma cruzi proteasome chymotrypsin-like activity (TcProtChymo) assay. Further: in the data most compounds retested in dose-response had high values. The format is functional. The following applies: 9.37 µM.

The species entered for assay [8] is Homo sapiens. Put plainly: To identify inhibition of the IFN signalling (Jak-Stat) pathway via expression of an eGFP reporter gene under the control of an IFN-stimulated response element (ISRE) containing MxA promoter. The format is functional. The following applies: 30 µM. (In general: A reporter such as luciferase makes a cellular process visible.)
Assay [9] concerns the target T4, Tyrosyl-tRNA synthetase, putative (Trypanosoma cruzi (strain CL Brener)) (UniProt Q4DSP6).
T4 sequence (whole entry): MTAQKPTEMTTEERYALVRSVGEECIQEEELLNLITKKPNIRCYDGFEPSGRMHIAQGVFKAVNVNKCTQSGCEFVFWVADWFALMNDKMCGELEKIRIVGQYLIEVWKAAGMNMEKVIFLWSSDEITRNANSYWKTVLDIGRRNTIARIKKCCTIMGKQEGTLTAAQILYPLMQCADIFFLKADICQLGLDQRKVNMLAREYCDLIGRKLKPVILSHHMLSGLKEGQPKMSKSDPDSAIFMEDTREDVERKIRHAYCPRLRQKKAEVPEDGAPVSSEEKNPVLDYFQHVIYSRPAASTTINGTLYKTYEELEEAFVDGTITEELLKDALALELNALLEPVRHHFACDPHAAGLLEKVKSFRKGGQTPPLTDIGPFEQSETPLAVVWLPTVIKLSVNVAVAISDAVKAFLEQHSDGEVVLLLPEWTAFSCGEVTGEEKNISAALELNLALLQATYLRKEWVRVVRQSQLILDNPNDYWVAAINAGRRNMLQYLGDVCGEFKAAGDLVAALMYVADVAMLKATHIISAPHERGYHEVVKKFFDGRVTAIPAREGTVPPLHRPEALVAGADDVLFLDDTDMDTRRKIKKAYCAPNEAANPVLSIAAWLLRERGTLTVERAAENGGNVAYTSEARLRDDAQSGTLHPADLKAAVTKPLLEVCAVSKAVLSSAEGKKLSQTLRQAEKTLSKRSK
The experiment in a line: Trypanosoma cruzi tyrosyl tRNA synthetase (TcYRS) _High Tyrosine SOP. Further: in the data most compounds retested in dose-response had high values. The format is functional. To be noted: 30 µM.

Assay [10] deals with T4, Tyrosyl-tRNA synthetase, putative (Trypanosoma cruzi (strain CL Brener)). Put plainly: Trypanosoma cruzi tyrosyl tRNA synthetase (TcYRS) SOP. The format is functional. The following applies: 30 µM.
The target in assay [11] is Chromo domain-containing protein 1 (Saccharomyces cerevisiae (strain ATCC 204508 / S288c) (Baker's yeast)) (UniProt P32657). Put plainly: ScCHD-1 Enzyme Inhibition Assay. Further: in the data most compounds retested in dose-response had high values. The class given is functional. To be noted: 30 µM.
Chromo domain-containing protein 1 (Saccharomyces cerevisiae (strain ATCC 204508 / S288c) (Baker's yeast)), sequence (P32657 whole entry, the tested form may be a part): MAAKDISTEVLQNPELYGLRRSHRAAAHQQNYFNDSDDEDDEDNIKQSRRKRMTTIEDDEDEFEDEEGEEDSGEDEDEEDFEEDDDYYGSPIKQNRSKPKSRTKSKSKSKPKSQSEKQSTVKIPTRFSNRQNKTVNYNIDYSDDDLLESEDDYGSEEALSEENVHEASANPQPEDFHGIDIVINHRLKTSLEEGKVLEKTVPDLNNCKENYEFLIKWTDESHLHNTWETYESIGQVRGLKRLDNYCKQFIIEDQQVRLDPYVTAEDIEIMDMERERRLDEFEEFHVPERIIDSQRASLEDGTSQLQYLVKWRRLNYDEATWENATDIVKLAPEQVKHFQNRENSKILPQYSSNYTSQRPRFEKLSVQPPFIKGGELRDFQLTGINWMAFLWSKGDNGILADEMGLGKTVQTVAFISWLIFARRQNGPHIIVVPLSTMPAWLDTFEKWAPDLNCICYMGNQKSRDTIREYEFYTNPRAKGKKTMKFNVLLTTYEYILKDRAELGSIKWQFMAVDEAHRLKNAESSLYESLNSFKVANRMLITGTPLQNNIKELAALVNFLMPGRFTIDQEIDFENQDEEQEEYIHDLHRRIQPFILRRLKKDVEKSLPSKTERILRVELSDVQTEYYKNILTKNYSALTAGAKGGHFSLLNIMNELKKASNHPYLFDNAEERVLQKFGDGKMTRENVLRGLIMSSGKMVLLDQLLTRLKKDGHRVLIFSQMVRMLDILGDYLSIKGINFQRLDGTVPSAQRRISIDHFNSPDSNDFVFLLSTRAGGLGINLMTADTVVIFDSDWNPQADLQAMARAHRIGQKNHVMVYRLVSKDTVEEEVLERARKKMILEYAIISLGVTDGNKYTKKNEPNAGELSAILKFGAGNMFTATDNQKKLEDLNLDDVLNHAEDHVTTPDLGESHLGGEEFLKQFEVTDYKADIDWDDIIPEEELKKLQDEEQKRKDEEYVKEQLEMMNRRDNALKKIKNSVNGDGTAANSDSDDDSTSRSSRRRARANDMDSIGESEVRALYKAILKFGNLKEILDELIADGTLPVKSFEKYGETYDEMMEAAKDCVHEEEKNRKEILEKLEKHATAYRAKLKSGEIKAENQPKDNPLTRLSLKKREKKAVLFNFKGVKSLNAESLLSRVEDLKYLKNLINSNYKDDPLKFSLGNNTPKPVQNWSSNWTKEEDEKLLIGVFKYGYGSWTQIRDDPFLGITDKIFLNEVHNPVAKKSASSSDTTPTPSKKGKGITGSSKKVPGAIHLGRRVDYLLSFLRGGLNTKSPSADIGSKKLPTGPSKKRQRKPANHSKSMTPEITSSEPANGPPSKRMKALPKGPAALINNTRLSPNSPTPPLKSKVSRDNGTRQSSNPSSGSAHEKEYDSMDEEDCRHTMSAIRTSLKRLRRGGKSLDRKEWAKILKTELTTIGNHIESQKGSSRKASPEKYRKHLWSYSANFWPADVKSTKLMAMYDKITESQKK

Protein translocase subunit SecA (Escherichia coli (strain K12)), sequence (P10408 whole entry): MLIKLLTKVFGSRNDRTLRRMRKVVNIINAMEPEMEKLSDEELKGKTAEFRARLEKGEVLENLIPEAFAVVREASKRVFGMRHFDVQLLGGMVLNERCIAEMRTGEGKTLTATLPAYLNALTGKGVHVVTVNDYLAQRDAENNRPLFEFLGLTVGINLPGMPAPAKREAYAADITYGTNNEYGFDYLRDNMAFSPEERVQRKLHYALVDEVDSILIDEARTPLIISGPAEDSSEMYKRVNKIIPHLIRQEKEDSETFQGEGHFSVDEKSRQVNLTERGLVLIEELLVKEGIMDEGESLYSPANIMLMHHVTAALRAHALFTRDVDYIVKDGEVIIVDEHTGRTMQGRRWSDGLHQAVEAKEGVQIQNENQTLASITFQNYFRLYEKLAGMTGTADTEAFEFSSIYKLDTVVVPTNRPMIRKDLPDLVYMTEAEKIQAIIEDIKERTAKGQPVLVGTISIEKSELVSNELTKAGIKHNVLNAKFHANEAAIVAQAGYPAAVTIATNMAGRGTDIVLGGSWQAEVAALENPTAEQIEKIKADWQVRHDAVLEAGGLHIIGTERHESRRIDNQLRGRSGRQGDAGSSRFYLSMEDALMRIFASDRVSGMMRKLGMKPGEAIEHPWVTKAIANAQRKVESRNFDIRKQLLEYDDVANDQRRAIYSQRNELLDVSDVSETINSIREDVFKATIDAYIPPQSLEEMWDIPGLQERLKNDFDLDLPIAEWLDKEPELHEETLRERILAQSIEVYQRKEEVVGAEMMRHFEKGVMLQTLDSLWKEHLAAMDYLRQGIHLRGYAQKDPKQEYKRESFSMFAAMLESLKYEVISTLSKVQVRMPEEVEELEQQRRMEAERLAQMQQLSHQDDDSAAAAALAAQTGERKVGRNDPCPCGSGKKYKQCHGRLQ
Sialic acid-binding Ig-like lectin 9 (Homo sapiens), sequence (Q9Y336 whole entry): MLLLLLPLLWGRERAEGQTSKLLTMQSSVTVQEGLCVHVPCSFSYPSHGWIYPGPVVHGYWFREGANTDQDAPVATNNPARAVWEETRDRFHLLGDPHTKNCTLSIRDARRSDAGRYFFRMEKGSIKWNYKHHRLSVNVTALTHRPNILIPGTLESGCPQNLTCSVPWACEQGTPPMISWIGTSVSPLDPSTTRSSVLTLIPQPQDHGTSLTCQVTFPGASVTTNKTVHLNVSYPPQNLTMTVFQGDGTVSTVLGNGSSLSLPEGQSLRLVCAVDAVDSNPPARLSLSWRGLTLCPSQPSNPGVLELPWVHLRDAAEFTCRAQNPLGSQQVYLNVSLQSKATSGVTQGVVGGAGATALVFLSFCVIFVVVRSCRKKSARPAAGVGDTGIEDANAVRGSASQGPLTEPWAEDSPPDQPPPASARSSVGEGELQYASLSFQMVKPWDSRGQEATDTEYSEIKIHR

Turning to `CC(C)[C@H](NC(=O)NC1CCS(=O)(=O)C1)C(=O)NCc1cccnc1` (stereo not given in full), the Percent Effect in assay [1] is 1.49%; in assay [2], -1.33%; in [3] it was 5.47%; in assay [4] it was 2.33%; in [5], -4.52%; in assay [6] it was -5.46%. Besides, the Percent Effect in assay [7] is 7.95%; in assay [8], -6.4%; in assay [9] it was 0%; in assay [10], 5.13%; in [11] it was 1.13%.

In the case of `Nc1nc(CN2CCOC(Cn3cncn3)C2)nc2ccccc12` (stereo not given), the Percent Effect was -2.89% in assay [1]; 0% in assay [2]; 2.62% in assay [3]; -2.89% in assay [4]; -1.02% in assay [5]; 0.924% in [6]. Besides, the Percent Effect in [7] was -7.18%; in assay [8], 0.0129%; in assay [9], 1.98%; in assay [10] it was 3.66%; in assay [11], 6.29%.

Turning to `Clc1ccc2oc(C3CCN(Cc4cccnc4)CC3)nc2c1`, the Percent Effect in [1] was 0.753%; in [2], 13.5%; in assay [3], 5.18%; in [4] it was 16.9%; in assay [5], 5.02%; in assay [6], -10.5%. Also, the Percent Effect in assay [7] is 15.5%; in assay [8], 32.2%; in assay [9] it was -0.529%; in assay [10], 12.2%; in assay [11], -6.96%.

As for `CCCc1n[nH]c(C2CN(CCNS(=O)(=O)CC)CCO2)n1` (stereo not given), the Percent Effect was -1.25% in [1]; 19% in [2]; 4.75% in assay [3]; -2.28% in assay [4]; -0.718% in assay [5]; 1.5% in [6]. The Percent Effect in assay [7] was 12.9%; in [8], 18.3%; in [9] it was 8.33%; in [10], 15.2%; in assay [11], -20.1%.

As to `Cc1c(C(=O)NC(C)C(C)C)nnn1-c1cccc2c1CCN(C)C2` (stereo not given), the Percent Effect in [1] is -4.44%; in [2], 10.5%; in assay [3] it was -6.99%; in assay [4], 3.62%; in assay [5], 1.85%; in assay [6] it was -17.8%. For the same molecule, the Percent Effect in [7] was 7.19%; in assay [8] it was 3.15%; in assay [9], 3.19%; in [10], 0%; in assay [11], -11.2%.

Turning to `CCOCC(=O)N1CCC(Oc2ccc(C(F)(F)F)cn2)CC1`, the Percent Effect in assay [1] is 0.852%; in [2], 5.2%; in assay [3] it was 2.97%; in assay [4], 4.76%; in assay [5], -5.42%; in assay [6] it was 13.6%. Also, the Percent Effect in assay [7] was 15.1%; in assay [8] it was 12.1%; in assay [9], 0%; in [10] it was 3.85%; in [11], -4.83%.

Take `O=C(c1ccccc1OCC1CC1)N1CCCC(n2ccnc2)C1` (stereo not given): the Percent Effect in assay [1] is 1.84%; in assay [2] it was 1.27%; in assay [3], 11.2%; in [4] it was -0.0308%; in [5] it was 3.18%; in assay [6], 5.81%. In addition, the Percent Effect was 10.3% in assay [7]; -14% in [8]; 2.08% in assay [9]; 7.59% in assay [10]; -6.24% in assay [11].

For the molecule `CN(C)C(=O)CC1CC2(CCN(CC3CC3)CC2)c2cc(F)ccc21` (stereo not given), the Percent Effect in [1] is -6.7%; in assay [2] it was 5.41%; in assay [3] it was -8.18%; in assay [4], -5.86%; in assay [5] it was -2.44%; in assay [6] it was -4.14%. Moreover, the Percent Effect in [7] was 3.14%; in assay [8], 5.88%; in assay [9] it was -5.41%; in [10] it was -2.56%; in assay [11] it was 5.46%.

For the molecule `Cc1nn(C)c(N(C)C)c1CNCc1cccnc1-n1cncn1`, the Percent Effect is -3.71% in [1]; 8.86% in [2]; 1.44% in [3]; 1.22% in assay [4]; -4.21% in assay [5]; 3.23% in assay [6]. For the same molecule, the Percent Effect is 12.9% in assay [7]; -1.83% in assay [8]; 7.29% in assay [9]; 12.7% in assay [10]; -7.57% in assay [11].

As to `COCCN1CCC2(CC1)CC(COC)N(c1ncccn1)C2` (stereo not given), the Percent Effect in assay [1] is -4.36%; in assay [2], 7.79%; in assay [3] it was 1.21%; in assay [4], 1.5%; in assay [5], 1.48%; in [6], -19.3%. Besides, the Percent Effect in [7] is 7.99%; in assay [8] it was -6.06%; in assay [9] it was 3.23%; in [10], 3.7%; in [11], 1.23%.
